# Reference: PubChem BioAssay AID651662 (NMMLSC, 2012)
# A number with no mark means an inactive call.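 The calls were made as follows: active = fitted concentration giving half the fluorescence drop below 100 µM; inactive = the rest.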
# Experiment: fluorescence decrease in K562 empty-vector cells, dose response, counter-screen for ABCB6 inhibitor project, cell-based, flow cytometry, PowderSet01 powders (AID 651662)
# Details: 1 h; series mostly up to 100 µM; percent response (fluorescence change): at the top concentration
row,Compound,percent response (fluorescence change) [%]
1,CC(=O)Nc1ccc(NC(=O)c2nc(S(=O)(=O)Cc3cccc(C)c3)ncc2Cl)cc1,2610
2,CCOc1ccccc1NC(=O)c1nc(S(=O)(=O)Cc2cccc(C)c2)ncc1Cl,512
3,CCc1ccc(NC(=O)c2nc(S(=O)(=O)Cc3ccccc3)ncc2Cl)cc1,518
4,CC(=O)Nc1ccc(NC(=O)c2nc(S(=O)(=O)Cc3ccccc3)ncc2Cl)cc1,443
